Experimental data reported in PubChem BioAssay AID743397 (Broad Institute, 2014).
The campaign covered roughly 340,000 compounds. About 330 (0.097%) were called active. The entries come from a sample that favours actives as a whole. A number with no mark means an inactive call.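 How the source made its calls: active means mean replicate inhibition of at least 30% and at least 1% of replicates passing that level; inconclusive means only one of the two criteria is met; inactive means neither criterion is met.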

System: Voltage-dependent L-type calcium channel subunit alpha-1D (CaV1.3) ICDI/IQ interaction
Assay: Primary screen for inhibitors of IQ motif and Ca2+-dependent inactivation inhibitor domain binding in CACNA1D, Förster resonance energy transfer in living cells, single-concentration test (AID 743397);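 further: 0% = median of the neutral control wells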
Settings: HEK cells, CFP/YFP FRET ICDI-IQ, plate reader, 10 min; at 12.3 µM; active compounds read high; percent FRET-ratio fall versus neutral wells

SMILES | inhibition
N#Cc1cccc(C(=O)NCC2CCN(C(=O)C(=O)c3cc4ccccc4o3)CC2)c1 | -8.07%
O=S1(=O)c2c(cccc2N2CCCCC2)O[C@H](COCc2ccccc2)CN1C1CC1 | -6.9%
CN1C(=O)C(Br)(Br)CC1c1cccnc1 (stereo unspecified) | -4.22%
CCCCNc1cccc2c1S(=O)(=O)N[C@@H](C)CO2 | -5.83%
Cc1ccc(NS(=O)(=O)c2cc3c(cc2Br)NC(=O)CO3)cc1C | -4.61%
COC(=O)[C@]12C[C@H](CC(=O)NCCCCc3ccccc3)C(=O)N(Cc3ccc4c(c3)OCO4)C1=C[C@H](C(C)(C)C)O[C@@H]2C | -10.1%
COc1ccc(CNS(=O)(=O)c2cc(Br)ccc2Br)cc1 | -5.62%
CCOCCn1c(-c2ccccc2)nc2ccccc21 | -20.2%
CC(C)[C@H]1COCCS(=O)(=O)N1Cc1ccccc1-c1cccc2c1sc1ccccc12 | -4.21%
COc1ccc(C2C3=C(CCCC3=O)N(CC(=O)O)C3=C2C(=O)CCC3)cc1 | 111% (active)
CN(C)CCOCCOc1ccc(Cl)c2ccccc12 | 62.4% (active)
COC(=O)[C@]12C[C@H](CC(=O)NCCc3ccccc3OC)C(=O)N(Cc3ccccc3)C1=C[C@H](C(C)C)O[C@@H]2C1CC1 | -8.67%
CCc1c(-c2ccccc2OC)ncn1CCc1ccccc1OC | -9.61%
CCOC(=O)CNC(=O)N(C)[C@H]1C[C@H]2c3[nH]c4c(-c5ccc6c(c5)OCO6)cccc4c3CCN2C(=O)[C@H]1[C@H](C)O | -2.88%
COc1ccc(SSc2ccc(OC)cc2C(=O)O)c(C(=O)O)c1 | -2.9%
O=C(NCc1ccccc1)[C@@H]1CCCN1C(=O)[C@@H](NS(=O)(=O)c1ccc(F)cc1F)C1CCCCC1 | -2.67%
COC(=O)c1c(-c2ccc(OC)cc2)c2c(c3c4cc(OC)ccc4n(S(=O)(=O)c4ccc(F)cc4)c13)C(=O)N(C)C2 | -5.34%
C[C@@H]1CN([C@H](C)CO)C(=O)CCCn2cc(nn2)CO[C@H]1CN(C)C(=O)Nc1ccc(N2CCCCC2)cc1 | -8.15%
CCCCCCCCN1C(=O)[C@@H](CC(=O)NCc2ccccc2)C[C@@]2(C(=O)OC)C1=C[C@H](C(C)(C)C)O[C@@H]2C | -8.36%
Cc1[nH]nc2c1C(c1ccc(Br)cc1)NC2=O (stereo unspecified) | -4.02%
COC(=O)C1=C(C)N(Cc2ccccc2C(F)(F)F)C(=NCc2ccc(C(F)(F)F)cc2)NC1c1ccc(F)cc1 (stereo unspecified) | -9.8%
O=C(O)Cn1cnc2c(NCc3ccccc3)ncnc21 | -6.21%
COC(=O)c1ccc(CN2C(=O)[C@]3(OCCC=C[C@H]3C)c3c(Br)cccc32)cc1 | -5.34%
O=c1[nH]c(-c2ccccc2)cn1C1CCN(Cc2ccc(-c3nc4ccc(F)cc4nc3-c3ccccc3)cc2)CC1 | -6%
COC(=O)C1=C(C)N(Cc2ccc(F)cc2)C(=S)NC1c1cccc(Cl)c1 (stereo unspecified) | -2.29%
Nc1ncnc2c1ncn2[C@@H]1O[C@H](C(=O)N[C@@H](CCc2ccccc2)C(=O)NCC(=O)N2CCOCC2)[C@@H](O)[C@H]1O | -4.61%

SMILES | inhibition
Nc1[nH]c(C(=O)c2ccc(Br)cc2)c(-c2ccc3c(c2)OCO3)c1C(=O)NCCc1c[nH]c2ccccc12 | -16.2%
Cc1cc(NC(C)C)n2c(nc3ccccc32)c1C#N | -0.654%
COc1ccc(-c2ccccc2C2Cc3nnccc3CN2C(=O)Nc2ccccc2)cc1 (stereo unspecified) | -4.58%
CC(C)(C)n1nc(C2CC2)c(Br)c1NC(=O)c1ccccc1F | -11.7%
Cc1ccc(N)cc1CN1CCN(c2ncc(Cc3ccccc3)cn2)CC1 | -2.7%
COC(=O)C1=C(C)N(Cc2ccc(C(F)(F)F)cc2)C(=NCc2ccccc2)NC1c1ccccc1C(F)(F)F (stereo unspecified) | -9.62%
COc1cccc(CNC(=O)[C@H]2CCCN2C(=O)[C@H]2CCCN2C(=O)c2cc(F)cc(F)c2)c1 | -7.03%
C[C@H](O)[C@@H]1CN2CCc3ccc(-c4ccc5c(c4)OCO5)cc3[C@@H]2C[C@@H]1N(C)C(=O)C1CCCCC1 | -2.76%
COC(=O)Cc1nnn2c1[C@H](C)[C@H](c1ccccc1Br)OCC2 | -6.7%
O=C(Nc1c(Cl)c(C2CC2)nn1-c1ccccc1)C(Cl)(Cl)Cl | -4.55%
Oc1cccc2cc(-c3ccncc3)cnc12 | -5%
COC(=O)c1cc2c(c3c4cc(F)ccc4n(S(=O)(=O)c4ccccc4)c13)C(=O)N(Cc1ccccc1OC)C2 | -8.18%
OC(c1ccccc1)(c1ccccc1)C1CCN(CCCOc2ccc(-c3ccsc3)cc2)CC1 | -9.67%
COC(=O)[C@@]12C[C@@H](CC(=O)N3CCC(c4ccccc4)CC3)C(=O)N(Cc3ccccc3)C1=CCC(C)(C)C2 | -9.64%
CCCCCCCCN1C(=O)[C@@H](CC(=O)NCc2ccc(C)o2)C[C@@]2(C(=O)OC)C1=C[C@H](C(C)(C)C)O[C@@H]2C | -10.3%
O=C(C(=O)N1CCC(CNS(=O)(=O)Cc2ccccc2)CC1)c1cc2ccccc2o1 | -8.57%
CC(C)[C@@H](C)/C=C/[C@@H](C)[C@H]1CC[C@@H]2[C@]1(C)CCC1[C@]23C=C[C@]2(C[C@@H](O)CC[C@]12C)N(c1ccc([N+](=O)[O-])cn1)O3 (stereo partly specified) | -8.61%
COC(=O)[C@]12C[C@H](CC(=O)NCCC(C)C)C(=O)N(CCc3ccc(OC)c(OC)c3)C1=C[C@H](C(C)(C)C)O[C@@H]2C | -8.8%
COc1ccc(CCn2c(=N)c(C(=O)NCC3CCCO3)cc3c(=O)n4cccc(C)c4nc32)cc1OC (stereo unspecified) | -7.32%
C=CCN1C(=O)N(Cc2ccccc2)c2ccccc2S1(=O)=O | -4.73%
COc1ccc(-c2ccc3c(n2)CCCN3S(=O)(=O)c2ccc(C)cc2)cc1 | -4.73%
Cc1ccc(O)c(NC(=S)NC(=O)COc2ccc(Br)cc2)c1 | 40.4% (active)
Cc1cc2c(nc1C)CCCN2C | -4.25%
O=S(=O)(c1cccs1)N1CCCc2nc(-c3ccc(Br)cc3)ccc21 | -8.65%
COC(=O)c1ccc2ccccc2c1OC1OC(CO)C(O)C(O)C1NC(C)=O (stereo unspecified) | -1.34%
COc1ccc(C2C(C#N)=C(N)N(c3ncn[nH]3)C3=C2C(=O)CCC3)cc1 (stereo unspecified) | -4.27%

SMILES | inhibition
COc1ccc(C2CC(c3cccs3)=NN2C(=O)CSc2nncs2)cc1OC (stereo unspecified) | -3.4%
N#Cc1ccc(OCCCN2CCC(C(O)(c3ccccc3)c3ccccc3)CC2)c(F)c1 | -9.35%
Cc1nc2ccccc2c2oc(C(=O)NCCCN3CCC(C)CC3)cc12 | 61.5% (active)
Cc1cccc(/C(N)=N/OC(=O)c2ccccc2Cl)c1 | 1.19%
O=C(NS(=O)(=O)c1cccs1)[C@H]1O[C@@H](n2ccc(=O)[nH]c2=O)[C@H](O)[C@@H]1O | -3.64%
Cc1ccc(C)c(CN2CCC(CNC(=O)C3CCCN(c4ncnc5c4nc4n5CCCCC4)C3)CC2)c1 (stereo unspecified) | -13.7%
COC(=O)C1=C(C)N(Cc2ccccc2C(F)(F)F)C(=NCC2CC2)NC1c1cccc(Cl)c1 (stereo unspecified) | -11.5%
COc1ccc(NC(=O)N(C)C[C@@H]2OCCCC[C@@H](C)Oc3ccc(NC(=O)NC4CCCCC4)cc3C(=O)N([C@H](C)CO)C[C@@H]2C)cc1 | -5.46%
COc1ccc(-c2cc(NC=O)c3ncc(-c4cc(OC)c(OC)c(OC)c4)n3c2)c(OC)c1 | -3.57%
COC(=O)N1Cc2ccnnc2CC1c1ccccc1Br (stereo unspecified) | -4.44%
COC(=O)C(C(=O)OC)c1ccccc1NS(=O)(=O)c1cccc2ccccc12 | -10.7%
Cc1cc(N2CCN(C(=O)OC(C)(C)C)C[C@H]2C)ccc1N1CCN(Cc2ccccc2)[C@H](C)C1 | -7.25%
COc1cccc(CNC(=O)[C@H]2CCCN2C(=O)[C@H]2CCCN2C(=O)c2ccc(F)cc2)c1 | -5.95%
C[C@H](CO)N1C[C@H](C)[C@@H](CN(C)C(=O)Nc2ccccc2F)OCc2cn(nn2)CCCC1=O | -4.14%
CCCCC(=O)Nc1ccc(C(=O)Nc2cc(C(F)(F)F)ccc2Cl)cc1 | -17.6%
COc1cccc(NC(=O)N(C)C[C@@H]2OCc3cn(nn3)CCCC(=O)N([C@@H](C)CO)C[C@H]2C)c1 | -4.88%
O=C(N[C@H](Cc1ccccc1)C(=O)N1CCCN(Cc2cccs2)CC1)[C@H]1O[C@@H](n2ccc(=O)[nH]c2=O)[C@H](O)[C@@H]1O | -3.41%
c1ccc2cc3c(NCCN4CCOCC4)ccnc3cc2c1 | 147% (active)
COC(=O)Cc1nnn2c1[C@H](C)[C@@H](OC)c1cc(Br)ccc1-2 | -5.26%
CCN1CCN(CC(=O)Nc2sc3c(c2C#N)CCC3)CC1 | -6.79%
COCCNC(=S)N(C)[C@H]1C[C@H]2c3[nH]c4ccccc4c3CCN2C[C@H]1[C@H](C)O | -5.06%
CC1CCN(CCCn2c(SCC(=O)NC3CCCC3)nc3ccccc3c2=O)CC1 | -1.93%
C[C@H]1[C@H](c2ccccc2)Oc2cc(Br)ccc2S(=O)(=O)N1Cc1cccc(F)c1 | -4.74%
CCCCN(CCCC)CC(O)Cn1c2ccccc2c(=O)c2ccccc21 (stereo unspecified) | 107% (active)
